Experimental data taken from PubChem BioAssay.
Active and inactive are the calls of the source. Unless noted, how the calls were made is not given here.

How the values were obtained:
[1] = tested on: Wnt5a (protein binding on small-molecule microarray); assay: Wnt5a binders on small-molecule microarray, primary screen, biophysical, 635/667 nm fluorescence (AID 1142); settings: 635 nm fluorescence, higher = more signal;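 further: fluorescence read at 667 nm with signal to noise per printed feature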
[2] = cell viability in Huh7 cells, primary screen, cytotoxicity control for HCV replication inhibitor project, CellTiter-Glo luminescence, basal, 48 h (AID 1143); settings: Huh7 HCV replicon, higher = more signal, called active from +8 up or from −8 down;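 further: Huh7 hepatoma cells carrying a hepatitis C replication reporter with no stimulus; test concentration not given here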
[3] = P. aeruginosa biofilm formation inhibitors, primary screen, PAO1 strain, BacTiter-Glo luminescence, LB-PBS (AID 1144); settings: 12 h, higher = more signal
[4] = CREB reporter modulators without forskolin, primary screen, cell-based, PC12, CRE-LacZ reporter, unstimulated (AID 1145); settings: no forskolin, luminescence, 4.5 h, higher = more signal, called active from +8 up or from −8 down
[5] = CREB reporter modulators under forskolin, primary screen, cell-based, PC12, CRE-LacZ reporter, forskolin-stimulated (AID 1146); settings: luminescence, 4.5 h, higher = more signal, called active from +8 up or from −8 down;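 further: PC12 cells with 6xCRE LacZ reporter stimulated by forskolin 10 µM; beta-galactosidase reporter signal reflecting CREB driven transcription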
[6] = biological target: Streptavidin (Streptomyces avidinii) (UniProt P22629); assay: streptavidin binders on small-molecule microarray, primary screen, artefact control for SMM compound annotation, biophysical, 635/667 nm fluorescence (AID 1147); settings: streptavidin binding, higher = more signal;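 further: signal reflects streptavidin binding to arrayed compounds as a control protein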
[7] = small-molecule binders of probe aInhba, primary screen, biochemical, small-molecule microarray, 635/667 nm fluorescence (AID 1148); settings: higher = more signal;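 further: score merges 667nm spot fluorescence with signal-to-noise for antibody binding to printed compounds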
Torsin-1A (Homo sapiens) [8] = biological target: Torsin-1A (Homo sapiens) (UniProt O14656); assay: torsin A binders from cell lysate, primary screen, small-molecule microarray, wild-type, 635/667 nm (AID 1149); settings: COS7 hTOR1A-WT lysate, 635 nm fluorescence, higher = more signal
Torsin-1A (Homo sapiens) [9] = biological target: Torsin-1A (Homo sapiens) (UniProt O14656); assay: small-molecule binders of mutant TOR1A in lysate, primary screen, cell lysate, small-molecule microarray, COS7 lysate, 635/667 nm fluorescence (AID 1150); settings: COS7 hTOR1A mutant lysate, 635 nm fluorescence, higher = more signal;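 further: score pools 667 nm emission and signal to noise measuring lysate protein binding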
[10] = tested on: Sonic hedgehog protein (Shh); assay: small-molecule binders of Shh protein, primary screen, biochemical, small-molecule microarray, 635/667 nm fluorescence (AID 1151); settings: small-molecule microarray binding, 635 nm fluorescence; higher = more signal;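 further: Shh protein binding to compounds spotted on small-molecule microarray slides; score combines spot fluorescence intensity with signal-to-noise across triplicate slides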

Chain of Streptavidin (Streptomyces avidinii) (P22629 whole entry, looked up): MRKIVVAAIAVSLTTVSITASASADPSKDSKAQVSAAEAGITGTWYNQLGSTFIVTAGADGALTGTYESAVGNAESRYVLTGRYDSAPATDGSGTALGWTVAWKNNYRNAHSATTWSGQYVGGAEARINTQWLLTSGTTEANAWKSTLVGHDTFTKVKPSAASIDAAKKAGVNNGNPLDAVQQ
Chain of Torsin-1A (Homo sapiens) (O14656 whole entry, looked up): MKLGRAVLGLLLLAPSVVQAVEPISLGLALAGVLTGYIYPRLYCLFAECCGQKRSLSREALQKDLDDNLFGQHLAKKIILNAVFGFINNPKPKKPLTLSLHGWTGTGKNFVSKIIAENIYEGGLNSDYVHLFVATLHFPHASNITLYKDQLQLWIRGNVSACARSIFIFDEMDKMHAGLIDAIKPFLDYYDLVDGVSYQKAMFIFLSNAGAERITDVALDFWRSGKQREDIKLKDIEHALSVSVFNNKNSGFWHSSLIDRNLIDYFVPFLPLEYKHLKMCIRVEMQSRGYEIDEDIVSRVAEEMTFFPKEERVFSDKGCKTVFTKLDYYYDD

O=C1O[C@@H](c2ccccc2)[C@@H](c2ccccc2)N2[C@@H](c3ccc(OCCO)cc3)[C@]3(C(=O)Nc4ccc(C#CCCO)cc43)[C@@H](C(=O)N3CCN(c4ncccn4)CC3)[C@H]12
composite z-score [1]: 0.544
z-score [2]: -0.284 (inactive)
z-score [3]: -0.132 (inactive)
z-score [4]: 0.478 (inactive)
z-score [5]: 0.0989 (inactive)
composite z-score [6]: 0.509
composite z-score [7]: 0.0403
composite z-score (Torsin-1A (Homo sapiens) [8]): 0.376
composite z-score (Torsin-1A (Homo sapiens) [9]): 0.5
composite z-score [10]: 1.93

O=C1OCCC/C=C\[C@H]2OC34C=CCN(CCN5CCOCC5)C(=O)[C@H]3N(CCCCCO)C(=O)[C@@H]4C12 (stereo not given in full)
composite z-score [1]: -0.498
z-score [2]: 0.305 (inactive)
z-score [3]: 1.67 (inactive)
z-score [4]: 0.597 (inactive)
z-score [5]: 0.515 (inactive)
composite z-score [6]: -0.293
composite z-score [7]: 0.202
composite z-score (Torsin-1A (Homo sapiens) [8]): -1.01
composite z-score (Torsin-1A (Homo sapiens) [9]): -0.649
composite z-score [10]: 0.392

CC(C)C[C@@H]1NC(=O)[C@H](CC(C)C)NC(=O)[C@@]23C(=O)N[C@@H](Cc4ccccc4)C2[C@H](C)[C@@]2(C)O[C@H]2C3/C=C/CC/C=C/CNC1=O (stereo not given in full)
composite z-score [1]: -0.048
z-score [2]: -3.54 (inactive)
z-score [3]: -1.16 (inactive)
z-score [4]: 0.126 (inactive)
z-score [5]: -0.792 (inactive)
composite z-score [6]: 1.3
composite z-score [7]: -0.128
composite z-score (Torsin-1A (Homo sapiens) [8]): 0.382
composite z-score (Torsin-1A (Homo sapiens) [9]): 0.29
composite z-score [10]: 1.14

[N-]=[N+]=NCc1ccccc1C[C@@]1(C(=O)O)N=C(c2ccc(OCCCO)cc2)O[C@@H]1c1ccccc1N=[N+]=[N-]
composite z-score [1]: -0.0964
z-score [2]: -2.2 (inactive)
z-score [3]: -0.439 (inactive)
z-score [4]: 0.488 (inactive)
z-score [5]: 0.142 (inactive)
composite z-score [6]: 0.312
composite z-score [7]: 0.0073
composite z-score (Torsin-1A (Homo sapiens) [8]): 0.0819
composite z-score (Torsin-1A (Homo sapiens) [9]): 0.0245
composite z-score [10]: -0.165

COC(=O)[C@@]1(Cc2ccc(OC)cc2)[C@H]2c3cc(C(=O)N(C)C)n(CCc4ccc(OC)c(Br)c4)c3C[C@H]2CN1C(=O)c1ccccc1
composite z-score [1]: 0.839
z-score [2]: -3.88 (inactive)
z-score [3]: 0.28 (inactive)
z-score [4]: 0.39 (inactive)
z-score [5]: 0.0318 (inactive)
composite z-score [6]: 1.95
composite z-score [7]: 0.993
composite z-score (Torsin-1A (Homo sapiens) [8]): -0.242
composite z-score (Torsin-1A (Homo sapiens) [9]): 0.733
composite z-score [10]: 0.116

Cc1ccc(N2C(=O)c3ccccc3[C@](C)(C(=O)NCC(C)C)[C@@H]2c2ccc(CO)cc2)nc1
composite z-score [1]: -0.116
z-score [2]: 0.985 (inactive)
z-score [3]: -0.309 (inactive)
z-score [4]: -0.0888 (inactive)
z-score [5]: -0.002 (inactive)
composite z-score [6]: -1.12
composite z-score [7]: -0.147
composite z-score (Torsin-1A (Homo sapiens) [8]): -0.458
composite z-score (Torsin-1A (Homo sapiens) [9]): -1.26
composite z-score [10]: -0.656

N#Cc1ccc(NN2C(C(O)c3ccc(I)cc3)C=CC3C(=O)N(c4ccccc4)C(=O)C32)cc1 (stereo not given)
composite z-score [1]: 0.205
z-score [2]: 0.559 (inactive)
z-score [3]: -0.363 (inactive)
z-score [4]: -1.49 (inactive)
z-score [5]: -0.755 (inactive)
composite z-score [6]: 0.941
composite z-score [7]: -0.0645
composite z-score (Torsin-1A (Homo sapiens) [8]): -0.147
composite z-score (Torsin-1A (Homo sapiens) [9]): 0.629
composite z-score [10]: -0.468

Cc1ccc(S[C@]2(C(=O)NC(C)C)CC(=O)N(Cc3cc(C(F)(F)F)cc(C(F)(F)F)c3)[C@@H]2c2ccc(CO)cc2I)cc1
composite z-score [1]: -0.168
z-score [2]: -1.11 (inactive)
z-score [3]: 0.381 (inactive)
z-score [4]: -0.554 (inactive)
z-score [5]: 1.28 (inactive)
composite z-score [6]: -0.995
composite z-score [7]: -0.148
composite z-score (Torsin-1A (Homo sapiens) [8]): 0.61
composite z-score (Torsin-1A (Homo sapiens) [9]): 1.66
composite z-score [10]: -0.0174

C[C@@H]1NC(=O)[C@H](Cc2ccccc2)NC(=O)[C@@]23C(=O)N[C@@H](Cc4ccccc4)C2[C@H](C)[C@@]2(C)O[C@H]2C3/C=C/C/C=C\CNC1=O (stereo not given in full)
composite z-score [1]: -0.401
z-score [2]: 0.0081 (inactive)
z-score [3]: 0.683 (inactive)
z-score [4]: 0.125 (inactive)
z-score [5]: 0.349 (inactive)
composite z-score [6]: -0.528
composite z-score [7]: -0.128
composite z-score (Torsin-1A (Homo sapiens) [8]): -0.0926
composite z-score (Torsin-1A (Homo sapiens) [9]): -0.0686
composite z-score [10]: 0.596

O=C1c2ccccc2[C@@]2(Cc3ccccc3N(CC(F)(F)F)C2=O)[C@H](c2ccc(CO)cc2)N1C1CCCCC1
composite z-score [1]: 0.327
z-score [2]: -0.323 (inactive)
z-score [3]: 0.00188 (inactive)
z-score [4]: -0.168 (inactive)
z-score [5]: -0.838 (inactive)
composite z-score [6]: -0.256
composite z-score [7]: 0.207
composite z-score (Torsin-1A (Homo sapiens) [8]): 0.17
composite z-score (Torsin-1A (Homo sapiens) [9]): -0.309
composite z-score [10]: 0.522

Cc1ccc(S[C@]2(C(=O)NC3CC3)CC(=O)N(Cc3cc(C(F)(F)F)cc(C(F)(F)F)c3)[C@@H]2c2ccc(CO)cc2)cc1
composite z-score [1]: 0.134
z-score [2]: -2.38 (inactive)
z-score [3]: -1.59 (inactive)
z-score [4]: -0.374 (inactive)
z-score [5]: 0.121 (inactive)
composite z-score [6]: -0.103
composite z-score [7]: -0.128
composite z-score (Torsin-1A (Homo sapiens) [8]): -0.408
composite z-score (Torsin-1A (Homo sapiens) [9]): 0.227
composite z-score [10]: 1.38

C#CCNC(/C=C/c1ccccc1)CO (stereo not given)
composite z-score [1]: -0.0285
z-score [2]: 0.171 (inactive)
z-score [3]: -0.558 (inactive)
z-score [4]: -0.237 (inactive)
z-score [5]: 1.39 (inactive)
composite z-score [6]: -0.114
composite z-score [7]: -0.0846
composite z-score (Torsin-1A (Homo sapiens) [8]): 0.304
composite z-score (Torsin-1A (Homo sapiens) [9]): 0.443
composite z-score [10]: 0.448

CCOC(=O)C[C@H]1[C@H](OC(=O)c2ccccc2-c2ccccc2)[C@@H](NC(=O)c2ccc(-c3ccccc3)cc2)c2cc(OCCCO)ccc2N1C(=O)Cc1ccc(OC)cc1
composite z-score [1]: 0.17
z-score [2]: 0.132 (inactive)
z-score [3]: 0.846 (inactive)
z-score [4]: 2.3 (inactive)
z-score [5]: 0.41 (inactive)
composite z-score [6]: 0.0511
composite z-score [7]: 0.038
composite z-score (Torsin-1A (Homo sapiens) [8]): -0.153
composite z-score (Torsin-1A (Homo sapiens) [9]): 1.02
composite z-score [10]: 0.56

O=C1C2C=CC(C(O)C#Cc3ccccc3)N(Nc3ccccc3)C2C(=O)N1c1ccccc1 (stereo not given)
composite z-score [1]: 0.0509
z-score [2]: 0.842 (inactive)
z-score [3]: -0.2 (inactive)
z-score [4]: 0.24 (inactive)
z-score [5]: 0.0728 (inactive)
composite z-score [6]: 0.464
composite z-score [7]: 0.0659
composite z-score (Torsin-1A (Homo sapiens) [8]): 0.795
composite z-score (Torsin-1A (Homo sapiens) [9]): -0.0627
composite z-score [10]: -0.0028

C=CC[C@@]1(C(=O)NCC(O)CO)N=C(c2ccc(OCCCO)cc2)O[C@@H]1c1ccccc1CN=[N+]=[N-] (stereo not given in full)
composite z-score [1]: -0.233
z-score [2]: -1.74 (inactive)
z-score [3]: -0.427 (inactive)
z-score [4]: -0.459 (inactive)
z-score [5]: -0.783 (inactive)
composite z-score [6]: 0.0285
composite z-score [7]: 0.0705
composite z-score (Torsin-1A (Homo sapiens) [8]): 1.09
composite z-score (Torsin-1A (Homo sapiens) [9]): 2.13
composite z-score [10]: -0.364

COCCOC(=O)N1C(=O)[C@@]2(c3cc(C#CCCO)ccc31)[C@H](c1ccc(OCCO)cc1)N1[C@H](c3ccccc3)[C@H](c3ccccc3)OC(=O)[C@H]1[C@@H]2C(=O)NC[C@H](O)c1ccccc1
composite z-score [1]: 0.619
z-score [2]: -2.79 (inactive)
z-score [3]: -0.668 (inactive)
z-score [4]: -1.42 (inactive)
z-score [5]: -0.137 (inactive)
composite z-score [6]: 0.427
composite z-score [7]: 0.0183
composite z-score (Torsin-1A (Homo sapiens) [8]): 0.703
composite z-score (Torsin-1A (Homo sapiens) [9]): 1.16
composite z-score [10]: 1.7

COC(=O)[C@@]1(Cc2ccccc2CN=[N+]=[N-])N=C(c2ccc(OCCCO)cc2)O[C@H]1c1ccccc1N=[N+]=[N-]
composite z-score [1]: 0.54
z-score [2]: -3.9 (inactive)
z-score [3]: -0.174 (inactive)
z-score [4]: 2.28 (inactive)
z-score [5]: -0.505 (inactive)
composite z-score [6]: -0.104
composite z-score [7]: -0.0645
composite z-score (Torsin-1A (Homo sapiens) [8]): -1.42
composite z-score (Torsin-1A (Homo sapiens) [9]): -0.855
composite z-score [10]: 1.77

Cc1ccc(N2C(=O)c3ccccc3[C@@H](C(=O)NCC(F)(F)F)[C@@H]2c2ccc(CO)cc2)nc1
composite z-score [1]: 0.0023
z-score [2]: -0.977 (inactive)
z-score [3]: 0.00438 (inactive)
z-score [4]: 0.791 (inactive)
z-score [5]: 0.495 (inactive)
composite z-score [6]: -1.62
composite z-score [7]: 0.17
composite z-score (Torsin-1A (Homo sapiens) [8]): -1.76
composite z-score (Torsin-1A (Homo sapiens) [9]): -1.78
composite z-score [10]: 0.0716
